Potency, max response and outcome data for 29 molecules are collected here from PubChem BioAssay (NCATS).

The structures appear in SMILES notation. Values without a mark were called inactive. Inconclusive results are not listed. The source made the active and inactive calls. Calls come from the whole dose curve; as a rule, active = well fitted curve in the direction sought with a large enough effect; inconclusive = small, poorly fitted or top-dose-only effect, or another doubt; inactive = no such curve, though single readings can be large; an effect the other way counts as inactive or inconclusive.

The target of assay [1] is Arylsulfatase A (Homo sapiens) (UniProt P15289). In words: qHTS screen for enhancers of Arylsulfatase A (ASA1): LOPAC Validation Assay (AID 720538). Note: potency is the fitted concentration of half-maximal effect. The method, boiled down:
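Enhancer assay in patient-derived MLD fibroblasts carrying ASA-I179S: 48 h compound exposure at 37 C, then 14 h room-temperature pNCS turnover (0.5 mM final) in lysis buffer. Read by fluorescence at 525/598 nm after NaOH stop.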
Background: In qHTS, concentration-response curves come from the screen itself.

A short description of assay [2]: qHTS for Activators of Parkin Expression: LOPAC Validation Assay (NLuc Reporter) (AID 720572;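 note: 0% = DMSO and 100% = positive control compound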). The method in brief:
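Neuronal line stably carrying a FLuc/NLuc coincidence reporter under the Parkin promoter, seeded 24 h, then dosed in 7-point series for 24 h at 37 C. NLuc luminescence read after FLuc; normalized to DMSO and positive control (100%).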

A short description of assay [3]: qHTS for Activators of Parkin Expression: LOPAC Validation Assay (FLuc Reporter) (AID 720573;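 note: 0% = DMSO and 100% = positive control compounds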). The method in brief: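 FLuc signal from Parkin-promoter coincidence reporter neuronal cells, normalized to DMSO and positive control (100%). Cells (1,500/well) pre-incubated 24 h, then exposed to LOPAC compounds in 7-point dose response for 24 h at 37 C, 5% CO2.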
Assay [4] has as its target T1, Hexokinase-4 (Homo sapiens) + Glucokinase regulatory protein (Homo sapiens) (UniProt P35557+Q14397). Kind of assay: qHTS assay for inhibitors of recombinant human GCK-GKRP interaction: Diaphorase-coupled assay (AID 743205). Note: potency is the fitted concentration of half-maximal effect. The method, boiled down: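 A kinetic fluorescence read (Ex 525/Em 590 nm, every minute for 30 minutes) tracked resorufin from a G6PDH-diaphorase coupled GCK reaction. It contained 10 nM GST-GCK, 10 nM FLAG-GKRP, 5 mM glucose, 0.4 mM ATP in Hepes pH 7.6. Normalized to with/without-enzyme DMSO controls.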

Assay [5] addresses T1, Hexokinase-4 (Homo sapiens) + Glucokinase regulatory protein (Homo sapiens). Kind of assay: qHTS assay for inhibitors of recombinant human GCK-GKRP interaction: ADP-Glo assay (AID 743206). Note: potency is the fitted concentration of half-maximal effect. The method in brief: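 GST-GCK and FLAG-GKRP (15 nM each in the dispensed mix, with 2 uM S6P) react with 0.4 mM ATP and 5 mM glucose (final) in Hepes pH 7.6 for 60 min at room temperature. ADP is measured by ADP-Glo luminescence.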

Assay [6] shares this target. In words: qHTS assay for inhibitors of recombinant human GCK-GKRP interaction: HTRF assay (AID 743207). Note: potency is the fitted concentration of half-maximal effect. The method in brief:
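After 60 min equilibration at room temperature with anti-FLAG XL665 and anti-GST antibodies, FRET ratio (665/615 nm, excitation 320 nm) was read. Proteins: GST-GCK and FLAG-GKRP, each 5 nM, plus 2 uM S6P, pH 7.1 buffer; GCK-free wells define minimum signal.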

Assay [7] is described as follows: qHTS Assay for Identifying Gametocytocidal Compounds (AID 743244).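 Note: % is set by controls: 0 for no effect and ±100 for the full control effect; actives lower the fluorescent signal which means gametocytes are killed.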 Conditions: P. falciparum 3D7 stage III-V gametocytes, alamarBlue, 72 h; max response: active compounds read low. The method in brief: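 Compounds are pinned into medium, gametocytes (stage III–V, 3D7, 20,000 cells/well) added, and plates held 72 h at 37 °C in 5% CO2. AlamarBlue follows for 24 h before fluorescence reading.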

Assay [8] can be described thus: qHTS for compounds that reverse cellular toxicity of Amyloid beta (A-beta) peptide in yeast: LOPAC Validation Assay (AID 720559).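 Note: plate controls were DMSO for no effect and equimolar ferric chloride plus clioquinol rescue for full effect.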 The method in brief:
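Rescue of A-beta toxicity was scored as yeast growth by 600 nm absorbance after 48 hr at 30 C with compound. Normalization used DMSO (negative) and equimolar ferric chloride plus clioquinol (positive).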

Sequence of Arylsulfatase A (Homo sapiens) (P15289 whole entry, looked up): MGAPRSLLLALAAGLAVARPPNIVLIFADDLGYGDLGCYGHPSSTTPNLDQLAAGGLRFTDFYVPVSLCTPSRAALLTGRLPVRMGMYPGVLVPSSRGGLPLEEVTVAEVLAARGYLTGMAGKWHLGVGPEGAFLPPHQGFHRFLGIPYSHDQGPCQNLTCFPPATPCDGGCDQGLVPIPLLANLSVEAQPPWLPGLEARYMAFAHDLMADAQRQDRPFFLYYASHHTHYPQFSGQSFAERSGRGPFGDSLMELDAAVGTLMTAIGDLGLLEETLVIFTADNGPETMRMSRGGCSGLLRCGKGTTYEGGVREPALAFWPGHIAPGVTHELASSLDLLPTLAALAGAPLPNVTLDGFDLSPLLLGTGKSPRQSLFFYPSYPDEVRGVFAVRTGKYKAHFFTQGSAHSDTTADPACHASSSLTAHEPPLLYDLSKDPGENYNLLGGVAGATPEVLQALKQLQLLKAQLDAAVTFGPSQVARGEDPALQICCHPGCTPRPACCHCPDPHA
T1 sequence (P35557 whole entry, looked up): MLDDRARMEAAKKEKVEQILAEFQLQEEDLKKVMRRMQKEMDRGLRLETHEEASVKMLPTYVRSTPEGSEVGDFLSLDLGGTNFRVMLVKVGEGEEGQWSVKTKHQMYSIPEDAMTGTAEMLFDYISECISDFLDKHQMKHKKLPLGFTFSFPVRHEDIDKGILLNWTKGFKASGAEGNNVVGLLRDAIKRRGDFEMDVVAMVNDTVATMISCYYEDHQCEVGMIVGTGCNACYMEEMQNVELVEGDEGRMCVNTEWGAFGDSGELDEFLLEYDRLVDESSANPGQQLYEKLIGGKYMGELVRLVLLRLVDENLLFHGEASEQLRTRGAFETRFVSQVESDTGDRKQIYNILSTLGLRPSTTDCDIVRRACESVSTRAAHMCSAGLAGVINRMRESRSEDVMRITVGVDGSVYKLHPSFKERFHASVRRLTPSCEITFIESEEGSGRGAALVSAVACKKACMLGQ
T1 sequence (Q14397 whole entry, looked up): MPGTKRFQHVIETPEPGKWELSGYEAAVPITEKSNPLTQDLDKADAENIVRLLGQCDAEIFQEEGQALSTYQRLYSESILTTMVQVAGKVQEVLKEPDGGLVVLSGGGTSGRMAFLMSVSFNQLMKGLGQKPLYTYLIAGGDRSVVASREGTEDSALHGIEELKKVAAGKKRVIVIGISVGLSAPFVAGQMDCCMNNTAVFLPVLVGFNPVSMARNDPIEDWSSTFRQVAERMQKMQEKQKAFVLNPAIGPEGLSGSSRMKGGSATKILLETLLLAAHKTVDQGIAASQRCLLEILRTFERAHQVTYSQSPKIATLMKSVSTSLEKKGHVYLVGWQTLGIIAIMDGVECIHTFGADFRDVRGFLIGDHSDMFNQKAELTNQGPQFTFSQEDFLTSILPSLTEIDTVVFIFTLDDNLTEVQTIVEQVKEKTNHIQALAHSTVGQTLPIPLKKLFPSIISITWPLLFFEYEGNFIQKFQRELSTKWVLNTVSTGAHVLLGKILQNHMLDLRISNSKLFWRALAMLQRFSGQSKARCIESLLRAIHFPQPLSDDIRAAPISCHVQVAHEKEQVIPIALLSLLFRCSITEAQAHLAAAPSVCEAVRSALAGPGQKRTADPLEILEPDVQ

As to `S=C(S)N1CCCC1`, the Potency entry in assay [1], in assay [2], in assay [3], in assay [4], in assay [5] and in assay [6] was “inactive” throughout.
On to `Cc1nc(N=Nc2ccc(C(=O)O)cc2)c(COP(=O)(O)O)c(C=O)c1O`, for which the Potency result in assay [1], in assay [2], in assay [3], in assay [4], in assay [5] and in assay [6] was “inactive” each time. Besides, the max response in assay [7] was 5.37%.
Regarding `CC(C)(C)c1cc(/C=C(\C#N)C(N)=S)cc(C(C)(C)C)c1O`, the Potency result in assay [1], in assay [2], in assay [3], in assay [4], in assay [5] and in assay [6] was “inactive” throughout. For the same molecule, the max response in assay [7] was 6.59%.
Regarding `c1ccc(C(NCc2cccnc2)(c2ccccc2)c2ccccc2)cc1`, the Potency result in assay [1], in assay [3], in assay [4], in assay [5] and in assay [6] was “inactive” throughout. In addition, the max response in assay [7] was 16.7%.
With `CCCCCC(O)CCCC(=O)O` (stereo unspecified), the Potency entry in assay [1], in assay [2], in assay [3], in assay [4], in assay [5] and in assay [6] was “inactive” each time. In assay [7], the max response is -4.98%.
As to `CC(N)(Cc1ccc(O)cc1)C(=O)O` (stereo unspecified), the Potency entry in assay [1], in assay [4], in assay [5] and in assay [6] was “inactive” throughout. The max response in assay [7] is -28.2%.
For `Cn1c(=O)c2[nH]c(-c3ccc(S(=O)(=O)O)cc3)nc2n(C)c1=O`, the Potency entry in assay [1], in assay [2], in assay [3], in assay [4], in assay [5] and in assay [6] was “inactive” in each case. The max response in assay [7] is 26.7%.
As for `COc1cccc(OC)c1OCCNCC1CSc2ccccc2O1` (stereo unspecified), in assay [1], the Potency was 1.07 µM (active). The Potency result in assay [2], in assay [3], in assay [4], in assay [5] and in assay [6] was “inactive” each time. For the same molecule, the max response in assay [7] is 8.7%.
With `NCC(O)c1ccc(O)c(O)c1` (stereo unspecified), the Potency entry in assay [1], in assay [4], in assay [5] and in assay [6] was “inactive” each time.
Take `N[C@H]1CONC1=O`: the Potency result in assay [1], in assay [4], in assay [5] and in assay [6] was “inactive” throughout. Moreover, the max response in assay [7] was 7.19%.
Turning to `CN1CC(O)C(O)C(O)C1CO` (stereo unspecified), the Potency entry in assay [1], in assay [2], in assay [3], in assay [4], in assay [5] and in assay [6] was “inactive” in each case. In addition, in assay [7], the max response is 11.6%.
Turning to `OC[C@H]1O[C@@H](n2cnc3cncnc32)[C@H](O)[C@@H]1O`, the Potency result in assay [1], in assay [2], in assay [3], in assay [4], in assay [5] and in assay [6] was “inactive” each time. In assay [7], the max response is 19.7%.
Take `N=S(=O)(O)Cc1noc2ccccc12`: the Potency result in assay [1], in assay [2], in assay [3], in assay [4], in assay [5] and in assay [6] was “inactive” each time.
Turning to `NC1(C(=O)O)CCCCC1`, in assay [8], the call was inactive. In addition, the Potency result in assay [2], in assay [3], in assay [4], in assay [5] and in assay [6] was “inactive” in each case. In addition, the max response in assay [7] was 26.2%.
Consider `CCCCS(=N)(=O)CC[C@H](N)C(=O)O` (stereo partly specified), for which the molecule was called inactive in assay [8]. Besides, the Potency result in assay [2], in assay [3], in assay [4], in assay [5] and in assay [6] was “inactive” throughout. Also, in assay [7], the max response was 6.27%.
Consider `N[C@@H](Cc1c[nH]c2ccccc12)C(=O)O`, for which the outcome in assay [8] was inactive. Further, the Potency entry in assay [2], in assay [3], in assay [4], in assay [5] and in assay [6] was “inactive” in each case.
As to `COc1ccc(C(=O)NCc2cccnc2)cc1C(=O)NCc1cccnc1`, the result in assay [8] was inactive. The Potency result in assay [2], in assay [3], in assay [4], in assay [5] and in assay [6] was “inactive” each time.
For the molecule `Cc1ccccc1/C=C/C1=NCCN1`, in assay [8], the outcome was inactive. In addition, the Potency result in assay [2], in assay [3], in assay [4], in assay [5] and in assay [6] was “inactive” each time.
As for `COc1ccc(-c2ccc(N)[n+](CCCC(=O)O)n2)cc1`, the call in assay [8] was inactive. Moreover, the Potency entry in assay [2], in assay [3], in assay [4], in assay [5] and in assay [6] was “inactive” each time. In assay [7], the max response is 23.8%.
For the molecule `Nn1nnc2ccccc21`, the outcome in assay [8] was inactive. Besides, the Potency result in assay [2], in assay [3], in assay [4], in assay [5] and in assay [6] was “inactive” each time. For the same molecule, the max response in assay [7] was 16.9%.
Regarding `C#CC(N)CCC(=O)O` (stereo unspecified), in assay [8], the result was inactive. Further, the Potency entry in assay [2], in assay [3], in assay [4], in assay [5] and in assay [6] was “inactive” in each case. Also, the max response in assay [7] is 8.18%.
As for `O=C1OC(=O)C2C3CCC(O3)C12` (stereo unspecified), the result in assay [8] was inactive. The Potency result in assay [2], in assay [3], in assay [4], in assay [5] and in assay [6] was “inactive” throughout. For the same molecule, the max response in assay [7] was 26.3%.
As to `N#C/C(=C\c1ccc(O)c(O)c1)C(=O)NCCc1ccccc1`, in assay [8], the result was inactive. Also, the Potency result in assay [2], in assay [3], in assay [4], in assay [5] and in assay [6] was “inactive” each time. Also, the max response in assay [7] was 5.86%.
Consider `CC(C)[C@@H]1CC[C@@H](C)C[C@@H]1P(=O)(c1ccccc1)c1ccccc1`, for which the molecule was classed as inactive in assay [8]. In addition, the Potency entry in assay [2], in assay [3], in assay [4], in assay [5] and in assay [6] was “inactive” each time.
With `Cn1c(=O)c2c(nc(/C=C/c3cccc(Cl)c3)n2C)n(C)c1=O`, the call in assay [8] was inactive. For the same molecule, the Potency entry in assay [2], in assay [3], in assay [4], in assay [5] and in assay [6] was “inactive” in each case.
`O=C(O)C1=CC(=C(c2ccc(O)c(C(=O)O)c2)c2ccc(O)c(C(=O)O)c2)C=CC1=O`: in assay [8], the call was inactive. For the same molecule, the Potency entry in assay [2] and in assay [3] was “inactive” throughout. In addition, the Potency in assay [4] was 25.1 µM (active); in assay [5] it was 4.47 µM (active); in assay [6], 2.51 µM (active). The max response in assay [7] was 21.2%.
With `O=C1Nc2ccc(I)cc2/C1=C/c1cc(Br)c(O)c(Br)c1`, the call in assay [8] was inactive. The Potency result in assay [2], in assay [3], in assay [4], in assay [5] and in assay [6] was “inactive” in each case. The max response in assay [7] is -8.13%.
Turning to `CC(C)NC[C@H](O)COc1cccc2ccccc12`, the call in assay [8] was inactive. The Potency entry in assay [2], in assay [3], in assay [4], in assay [5] and in assay [6] was “inactive” each time.
On to `C[C@]12C=CC(=O)C=C1CC[C@@H]1C2=CC[C@]2(C)[C@@H](C(=O)CN3CCN(c4cc(N5CCCC5)nc(N5CCCC5)n4)CC3)CC[C@@H]12`, for which the call in assay [8] was inactive. In addition, the Potency result in assay [2], in assay [3], in assay [4], in assay [5] and in assay [6] was “inactive” in each case.
